Reference: paper PMC7826789 (International Journal of Molecular Sciences, 2021)

Columns and labels:
Conditions in all cases: Compound Concentration (nM):1000
CDK3 = system: CDK3
CDK4-cyclinD1 = system: CDK4-cyclinD1
CDK4-cyclinD3 = system: CDK4-cyclinD3
CDK4 = system: CDK4
CDK5 = system: CDK5
CDK7 = system: CDK7
CDK8 = system: CDK8
CDK9 = system: CDK9
CDKL1 = system: CDKL1
CDKL2 = system: CDKL2
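Note: KINOMEscan scanMAX binding as percent activity remaining versus control; lower means stronger binding.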

Compound	Percent Control (CDK3) [%]	Percent Control (CDK4-cyclinD1) [%]	Percent Control (CDK4-cyclinD3) [%]	Percent Control (CDK4) [%]	Percent Control (CDK5) [%]	Percent Control (CDK7) [%]	Percent Control (CDK8) [%]	Percent Control (CDK9) [%]	Percent Control (CDKL1) [%]	Percent Control (CDKL2) [%]
COc1cccc(-c2c[nH]c3c(N/N=C/c4ccncc4)ncnc23)c1 [GW814408X]	67	26	25	100	82	2.2	100	65	15	26
NS(=O)(=O)c1ccc(Nc2ncc(-c3ccccc3)o2)cc1 [GW572399X]	100	60	88	95	100	21	93	100	80	65
COc1ccc2[nH]c3c4[nH]c5ccc(OC)cc5c4c4c(c3c2c1)C(=O)NC4=O [GW296115X]	100	82	74	100	75	56	87	58	75	92
CN1CCN(C(=O)c2ccc(NC(=O)Nc3ccc(N(C)c4ccnc(Nc5ccc(CS(C)(=O)=O)cc5)n4)cc3)cc2)CC1.Cl [GW830263A]	100	77	89	83	91	61	85	69	73	1.7
COc1ccccc1-c1cc(/C=C2\C(=O)Nc3ncc(Br)cc32)cc(Br)c1O [GW442130X]	100	88	95	100	99	89	71	97	100	96
COc1cc(/C=N/Nc2ncnc3[nH]ncc23)ccc1O [GW578748X]	100	79	100	92	84	70	83	100	52	100
Cl.c1ccc(Cc2nc3ccc(Nc4ncnc5ccccc45)cc3[nH]2)cc1 [GR269666A]	100	93	100	93	100	100	88	100	100	100
COc1cc(C=NNc2ncnc3c2cnn3-c2ccccc2)ccc1O [GW513184X]	97	89	81	100	64	4	100	100	80	22
CCc1ccc(Oc2nccc(-c3c(-c4ccc(F)cc4)ncn3C3CCNCC3)n2)cc1 [SB-242719]	100	94	76	91	100	88	86	100	86	96
Cl.O=S1CCN(Cc2ccc(-c3ccc4ncnc(Nc5ccc(OCc6ccccc6)c(F)c5)c4c3)o2)CC1 [GW576924A]	100	100	100	100	100	100	86	100	100	100
Cl.O=C(Nc1ccc(Oc2ccc3[nH]c(NC(=O)c4ccco4)nc3c2)cc1)Nc1cc(C(F)(F)F)ccc1F [GW683134A]	100	100	100	100	100	12	100	100	77	6.5
CCS(=O)(=O)c1ccc(OC)c(Nc2ncc(-c3cccc(OC)c3)o2)c1 [GW580509X]	100	93	93	99	100	84	100	100	98	98
COc1ccc2c(-c3ccnc(Nc4cccc(OC(F)(F)F)c4)n3)cnn2n1 [GW810372X]	100	90	74	83	100	61	90	97	77	18
COc1cc2ncnc(Nc3ccc4c(cnn4Cc4ccccc4)c3)c2cc1OC.Cl [GW282449A]	100	100	100	100	100	100	100	100	100	95
O=C1Nc2ccc(C(=O)c3ccco3)cc2C1=Cc1cc(Cl)c(O)c(Cl)c1 [GW406108X]	100	78	94	94	89	76	80	100	88	100
COc1cccc(-n2ncc3c(N/N=C/c4ccncc4)ncnc32)c1 [GW784752X]	100	49	72	93	90	8.1	100	100	51	46
C/C(Nc1ccc(S(N)(=O)=O)cc1)=C1/C(=O)Nc2ccccc21 [GW335962X]	100	29	64	100	100	74	78	100	85	82
Cl.O=C(Nc1ccc(Oc2ccc3[nH]c(NC(=O)c4ccccc4)nc3c2)cc1)Nc1cc(C(F)(F)F)ccc1F [GW709042A]	100	92	100	84	100	32	54	81	92	69
CC1=C(C(=O)Nc2ccc3[nH]ncc3c2)C(c2ccc3ccccc3c2)CC(=O)N1 (centres unmarked) [GSK270822A]	99	63	94	94	100	88	71	100	91	93
NS(=O)(=O)c1ccc(N/N=C2\C(=O)Nc3ccc(C(=O)NCCc4c[nH]cn4)cc32)cc1 [GW300660X]	100	12	30	100	100	33	100	100	55	100
